# Measured values: PubChem BioAssay AID1347074 (Center for Chemical Genomics, University of Michigan, 2019)
# In all, about 47,000 compounds went through this assay and about 2,800 (6%) were called active. The sample as a whole holds a higher share of actives than the screen did. Values without a mark were called inactive. Rule as the data show it: active = z-score above about 3 (passing the limit was not always enough); inactive = the rest.
# Target: Endoribonuclease Dicer (Homo sapiens) (UniProt Q9UPY3)
# Sequence (Q9UPY3 whole entry, looked up): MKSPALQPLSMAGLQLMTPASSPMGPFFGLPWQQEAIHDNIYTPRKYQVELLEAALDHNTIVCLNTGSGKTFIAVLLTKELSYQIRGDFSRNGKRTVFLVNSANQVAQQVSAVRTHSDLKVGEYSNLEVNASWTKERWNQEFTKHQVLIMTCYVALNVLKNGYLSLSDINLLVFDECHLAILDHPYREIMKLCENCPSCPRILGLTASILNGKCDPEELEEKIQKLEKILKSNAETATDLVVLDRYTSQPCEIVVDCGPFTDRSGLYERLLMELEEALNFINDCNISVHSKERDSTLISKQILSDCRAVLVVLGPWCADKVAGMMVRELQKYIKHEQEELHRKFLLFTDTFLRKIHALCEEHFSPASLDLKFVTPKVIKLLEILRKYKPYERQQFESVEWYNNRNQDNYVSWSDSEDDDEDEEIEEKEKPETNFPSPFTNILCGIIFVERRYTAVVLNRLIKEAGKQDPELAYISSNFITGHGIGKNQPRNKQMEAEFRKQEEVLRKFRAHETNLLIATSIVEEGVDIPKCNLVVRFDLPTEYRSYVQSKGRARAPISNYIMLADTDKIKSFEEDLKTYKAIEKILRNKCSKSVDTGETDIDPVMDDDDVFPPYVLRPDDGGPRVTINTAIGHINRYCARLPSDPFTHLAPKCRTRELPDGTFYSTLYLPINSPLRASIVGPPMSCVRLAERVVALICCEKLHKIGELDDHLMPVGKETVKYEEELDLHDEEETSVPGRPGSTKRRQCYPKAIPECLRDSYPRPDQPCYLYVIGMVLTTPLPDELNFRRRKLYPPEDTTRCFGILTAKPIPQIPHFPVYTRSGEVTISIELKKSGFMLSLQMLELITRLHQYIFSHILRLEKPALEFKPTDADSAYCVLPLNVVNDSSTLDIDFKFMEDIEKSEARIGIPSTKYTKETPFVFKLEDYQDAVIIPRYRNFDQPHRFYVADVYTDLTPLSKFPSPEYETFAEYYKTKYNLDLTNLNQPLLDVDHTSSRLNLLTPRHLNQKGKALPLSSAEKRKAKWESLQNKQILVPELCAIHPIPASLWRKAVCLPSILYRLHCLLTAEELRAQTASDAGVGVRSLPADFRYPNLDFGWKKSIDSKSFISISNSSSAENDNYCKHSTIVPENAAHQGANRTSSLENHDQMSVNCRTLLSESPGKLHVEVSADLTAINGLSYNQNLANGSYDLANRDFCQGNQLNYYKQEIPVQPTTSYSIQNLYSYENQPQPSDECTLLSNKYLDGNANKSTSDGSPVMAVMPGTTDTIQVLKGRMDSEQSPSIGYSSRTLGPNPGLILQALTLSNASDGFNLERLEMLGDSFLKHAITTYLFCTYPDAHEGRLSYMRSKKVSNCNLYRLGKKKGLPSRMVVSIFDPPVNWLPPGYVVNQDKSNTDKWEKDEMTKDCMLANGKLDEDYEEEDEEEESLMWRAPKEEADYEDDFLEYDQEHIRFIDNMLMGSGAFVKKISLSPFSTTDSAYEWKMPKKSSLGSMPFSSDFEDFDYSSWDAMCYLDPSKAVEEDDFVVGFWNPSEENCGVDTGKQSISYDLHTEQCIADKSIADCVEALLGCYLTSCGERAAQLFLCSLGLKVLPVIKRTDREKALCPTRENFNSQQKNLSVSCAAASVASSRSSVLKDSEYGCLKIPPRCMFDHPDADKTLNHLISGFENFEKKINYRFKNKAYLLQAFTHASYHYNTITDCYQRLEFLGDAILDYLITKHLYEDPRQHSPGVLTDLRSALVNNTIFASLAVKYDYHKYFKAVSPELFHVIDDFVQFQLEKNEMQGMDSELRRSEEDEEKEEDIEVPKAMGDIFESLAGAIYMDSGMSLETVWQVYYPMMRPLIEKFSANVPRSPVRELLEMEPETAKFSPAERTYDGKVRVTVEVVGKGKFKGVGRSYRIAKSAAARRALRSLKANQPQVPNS
# Experiment: inhibitors of Dicer pre-microRNA processing, primary screen, biochemical, cat-ELCCA, chemiluminescence (AID 1347074);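 also: plate controls were vehicle for no effect and no enzyme for full effect; higher signal means more uncleaved substrate so more Dicer inhibition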
# Details: cat-ELCCA pre-miR-21 Dicer processing, at 25 µM, active compounds read high
row,SMILES,z-score
1,CCCCC(=O)N(c1ccc2oc(=O)sc2c1)S(=O)(=O)c1ccc(F)cc1,3.38 (active)
2,O=C1CC(N2CCN(c3cccc(Cl)c3)CC2)C(=O)N1c1cccc(Cl)c1 (stereo not given),0.79
3,O=C(Oc1ccc(Cl)cc1Cl)c1ccc(Cl)cc1[N+](=O)[O-],4.36 (active)
4,O=C(O/N=C(/Cc1ccccc1)C(F)(F)F)c1ccc(Cl)cc1,-0.11
5,CCOC(=O)/C(=N\Nc1ccccc1)c1csc(N)n1,0.02
6,Cc1ccc2nc(-c3ccc(NS(=O)(=O)c4ccc(Cl)s4)cc3)sc2c1,4.31 (active)
7,COc1ccc(NC(=O)NCc2c(-c3ccccc3)noc2C)cc1OC1CCCC1,-0.22
8,CCOc1ccccc1C1Nc2c(C)cccc2-c2cc(C)nn21 (stereo not given),4.42 (active)
9,Nc1cccc(-c2cc(-c3ccccc3)nc(-c3cccc(N)c3)n2)c1,8.06 (active)
10,Cc1ccc(S(=O)(=O)Nc2ccc3ncccc3c2)cc1,0.32
11,CCC(C)c1ccccc1OCC(O)CN1C(=O)NC(C)(C)C1=O (stereo not given),0.96
12,N#C/C(=C\N1CCOCC1)S(=O)(=O)Cc1ccc(Cl)cc1,-1.52
13,CCCCCCC#Cc1cncc(-c2nnc(SCC(=O)Nc3ccccc3)n2C)c1,0.64
14,CCc1ccc(C(=O)/C=C/Sc2ccccn2)cc1,4.22 (active)
15,CCCc1cc(-c2n[nH]c(C)c2-c2ccc3c(c2)OCCO3)c(O)cc1O,7.51 (active)
16,CSc1sc(C(=O)Nc2ccc(Cl)cc2)c2c1S(=O)(=O)N(C)c1ccccc1-2,-0.3
17,COc1ccc(OCC(O)CN2CCC(C)CC2)cc1 (stereo not given),-0.23
18,Cc1cc(C)c(S(=O)(=O)N2CCc3ccccc3C2)c(C)c1,0.07
19,CCOC(=O)C1Cn2c(nc3c(c2=O)C(C)(CC)Cc2ccccc2-3)S1 (stereo not given),3.52 (active)
20,COc1cccc(N2C(=O)C3ON(c4ccccc4)C(c4ccco4)C3C2=O)c1 (stereo not given),1.03
21,CCc1ccccc1N1CC23C=CC(O2)C(C(=O)OC(C)C)C3C1=O (stereo not given),-0.64
22,O=C(c1cccs1)N1CCN(Cc2ccc3c(c2)OCO3)CC1,0.63
23,CCOC(=O)Cn1c(Sc2nc3c(c(=O)n(C)c(=O)n3C)n2C)nc2ccccc21,2.22
24,Cc1c(Cc2c(F)cccc2Cl)c(=O)oc2cc(OC(=O)c3ccccc3Cl)ccc12,-0.2

row,SMILES,z-score
1,CC(=O)N1CCc2cc(NC(=S)Nc3ccccc3Cl)ccc21,0.03
2,O=C(NCc1ccc2c(c1)OCO2)c1ccc(Cn2cc(Cl)cn2)cc1,1.8
3,CC(C)Cn1c(C2CC(=O)N(c3ccccc3)C2)nc2ccccc21 (stereo not given),5.98 (active)
4,COCCCNC(=S)Nc1ccc(C)cc1C,-0.42
5,COC(=O)c1ccccc1N(C)C(=O)c1cc(OC)c(OC)c(OC)c1,-0.98
6,Cc1ccc(-c2nnc(N3CCOCC3)c3ccccc23)cc1S(=O)(=O)N1CCCCC1,-4.68
7,CC(C)=NNS(=O)(=O)c1ccc(C)cc1,-6.01
8,Cc1ccc(N2C(=O)c3oc4ccccc4c(=O)c3C2c2cccnc2)nc1 (stereo not given),3.52 (active)
9,COC(=O)c1ccc(C2Nc3ccccc3NC3=C2C(=O)CC(c2ccccc2)C3)cc1 (stereo not given),3.94 (active)
10,COC(=O)C1=C(C)NC2=C(C(=O)CC(c3ccccc3)C2)C1c1ccc(C)cc1 (stereo not given),0.18
11,CCOC(=O)C1=C(c2ccccc2)Nc2nc3ccccc3n2C1c1ccc(O)c(OCC)c1 (stereo not given),-6.05
12,Cc1cc(C)n(C(C)C(=O)Nc2ccc(F)cc2)c(=O)n1 (stereo not given),2.63
13,O=C1COCC(=O)N1c1ccc2c(c1)OCO2,3.01 (active)
14,O=C1/C(=C/c2ccc3c(c2)OCO3)CCC/C1=C\c1ccc2c(c1)OCO2,-1.56
15,O=c1oc2ccccc2c2c1ncn2CCCN1CCOCC1,0.33
16,O=C1OC2(CCCCC2)OC1c1ccccc1 (stereo not given),3.75 (active)
17,Cn1ccnc1SCC(=O)Nc1cccc2nsnc12,-4.69
18,O=C(c1ccco1)N1CCC2(Cl)CCCCC2C1c1ccccc1 (stereo not given),-2.84
19,Cc1cccc(NC(c2cccc(F)c2)c2ccc3ccc(C)nc3c2O)n1 (stereo not given),0.62
20,Fc1ccc2onc(-c3cnn(-c4ccccc4)c3)c2c1,3.3 (active)
21,Oc1ccccc1C1=NN2C(C1)c1cc(Br)ccc1OC2c1ccncc1 (stereo not given),12.7 (active)
22,c1ccc(-c2oc3ncn4nc(-c5ccccn5)nc4c3c2-c2ccccc2)cc1,-0.36
23,C=CCSc1nc(Nc2ccc(Cl)cc2)c2cnc(N3CCOCC3)nc2n1,0.68
24,CCOC(=O)C1=C(C)Nc2nnnn2C1c1ccc(O)cc1 (stereo not given),-2.24

row,SMILES,z-score
1,COc1cccc(C2Nc3ccccc3-c3cc(C)nn32)c1O (stereo not given),-0.43
2,N#CC1=C(N)Oc2ccc3ccccc3c2C1c1ccc(F)cc1 (stereo not given),-0.03
3,CC(=O)c1ccc(OCc2ccc(Cl)c(Cl)c2)c(C)c1O,-0.27
4,CN1CCc2c(sc3c2C(=O)NC(c2ccc(Br)cc2)N3)C1 (stereo not given),-0.13
5,CC1=CC(C)(C)N(C(=O)NC2CCCCC2)c2ccc(C)cc21,-5.39
6,Cc1nn2c3c(cnc2c1-c1ccc(F)cc1)C(=O)CC(c1cccc(Cl)c1)C3 (stereo not given),0.34
7,CC1=NOC(=O)C1C(c1cccc(Br)c1)c1c(C)[nH]n(-c2ccccc2)c1=O (stereo not given),-4.75
8,Cc1cc(O)cc(C)c1/C=C1\NC(=O)NC1=O,0.4
9,COc1ncnc2sc(C(=O)O)c(C)c12,0.21
10,CC(C)N1CNc2nc3ccccc3n2C1,1.6
11,COc1ccc2c(c1)CCc1sc(N)nc1-2,-2.97
12,O=C(Nc1sc2c(c1C(=O)O)CCCC2)c1cc2ccccc2o1,0.75
13,CN(C)/C=C1\C(=O)c2ccc(Cl)cc2N(Cc2c(F)cccc2Cl)S1(=O)=O,-0.82
14,Cc1cc(C)cc(N2CC(C)Cn3c2nc2c3c(=O)n(CC(=O)O)c(=O)n2C)c1 (stereo not given),-0.04
15,Cn1c(C(=O)O)ccc1S(=O)(=O)N(Cc1ccccc1)Cc1ccccc1,-0.36
16,COc1cc(C2c3c(oc4ccc(F)cc4c3=O)C(=O)N2Cc2ccccc2)ccc1O (stereo not given),2.47
17,Cc1cc(C)cc(Oc2coc3cc(OCC(=O)O)ccc3c2=O)c1,-0.66
18,COc1ccc2cccc(OC)c2n1,-1.05
19,CN(C)CCN1C(=O)C(=O)/C(=C(/O)c2ccc(F)cc2)C1c1cccs1 (stereo not given),1.06
20,CCCCCOC(=O)COc1ccc2c(=O)c(Oc3cccc(C)c3)coc2c1,-1.17
21,O=c1[nH]c(SCc2ccccc2)nnc1-c1ccccc1,0.5
22,O=C(Nc1cccc(C(F)(F)F)c1)Nc1ccccc1SCc1ccc(Cl)cc1,-1.32
23,CCc1ccc(C2c3c(oc4ccc(C)cc4c3=O)C(=O)N2c2nccs2)cc1 (stereo not given),0.49
24,O=C(CC1(O)C(=O)N(CCc2ccccc2)c2ccccc21)c1cccc(-n2cccc2)c1 (stereo not given),-0.51

row,SMILES,z-score
1,COc1cc(C2C3=C(CC(C)(C)CC3=O)Nc3ncnn32)ccc1OC(C)C (stereo not given),3.67 (active)
2,CCCC1CCc2c(sc(NC(=O)COc3ccc(Cl)cc3)c2C(N)=O)C1 (stereo not given),-0.31
3,COCCCNC(=S)N/N=C/c1ccccc1Cl,-0.35
4,CCCCc1ccc(S(N)(=O)=O)cc1,-0.91
5,C=CCOc1ccc(C2c3c(oc4ccccc4c3=O)C(=O)N2c2ccc(C)cn2)cc1 (stereo not given),0.29
6,Cc1cc(-c2cccs2)c2c(N)c(C(=O)c3ccccc3)sc2n1,0.82
7,COC(=O)c1ccccc1-c1c2ccc(=O)cc-2oc2cc(O)ccc12,7.57 (active)
8,O=C(Nc1ccc(F)cc1F)N1CCN(c2ccccn2)CC1,2.53
9,CCOCc1ccc2oc(C(=O)OCCN(CC)CC)cc2c1,0.17
10,CCOC(=O)c1sc(SC(C)C)c2c1CC(C)(C)CC2=O,-1.12
11,CCOC(=O)C(C)Oc1ccc2c(=O)c(-c3ccc(OC)c(OC)c3)c(C(F)(F)F)oc2c1 (stereo not given),0.03
12,Cc1oc2cc(Br)c(OC(=O)c3ccco3)cc2c1C(=O)OC(C)C,1.65
13,O=C(O)C1CC(=O)N(c2cccc(Cl)c2)C1 (stereo not given),8.4 (active)
14,CCOC(=O)c1[nH]c2ccc([N+](=O)[O-])cc2c1CCC(=O)O,0.9
15,CCOC(=O)CSc1nc2cc(Cl)ccc2s1,0.3
16,CC1=C(C(=O)OCC2CCCO2)C(c2ccc(-c3ccccc3)cc2)C2=C(CCCC2=O)N1 (stereo not given),1.9
17,Cc1ccc(OS(=O)(=O)c2ccc(F)cc2)c([N+](=O)[O-])n1,-1.06
18,Cc1ccc(N=C2SC3(CC3)C(=O)N2c2ccc(C)cc2)cc1,0.49
19,Cn1c(SCC(=O)Nc2cccc(C(F)(F)F)c2)nnc1SCC(=O)Nc1cccc(C(F)(F)F)c1,-0.05
20,O=C1C(=O)N(CCCn2ccnc2)C(c2ccncc2)/C1=C(\O)c1ccc(Cl)cc1 (stereo not given),1.19
21,O=C(O)CC1S/C(=N\N=C\c2ccco2)NC1=O (stereo not given),-0.87
22,FC(F)(F)c1ccc(/C=N/Nc2nccc(C(F)(F)F)n2)cc1,0.54
23,O=C(NCCc1c[nH]c2ccccc12)C(=O)NCC1CCCO1 (stereo not given),-1.03
